DRD3 agonist: agonists of human D3 dopamine receptor | AID 652048 | P35462 | D3R DiscoveRx beta-arrestin cells, luminescence, 90 min | 0.58% of 410,000 active | max activation, %; in the data active means max activation above about 30%; further: 0% is about no effect
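Agonist-mode cell screen: cells plated at 1500/well and incubated overnight at 37 °C, then exposed to library compounds for 90 min at 37 °C. Detection reagent was added for 30–60 min at room temperature, and luminescence was read.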
D1 antag: antagonists of human D1 dopamine receptor; P21728; HEK293 TREx D1 cells, calcium flux, dopamine EC80; active compounds read low; activity change, negative = inhibition, % at 10 µM; 3.2% of 360,000 active; in the data active means activity change below about -30%; further: on the % scale 0 is the no-effect control and ±100 the full control effect
Target sequence (P21728 whole entry, looked up): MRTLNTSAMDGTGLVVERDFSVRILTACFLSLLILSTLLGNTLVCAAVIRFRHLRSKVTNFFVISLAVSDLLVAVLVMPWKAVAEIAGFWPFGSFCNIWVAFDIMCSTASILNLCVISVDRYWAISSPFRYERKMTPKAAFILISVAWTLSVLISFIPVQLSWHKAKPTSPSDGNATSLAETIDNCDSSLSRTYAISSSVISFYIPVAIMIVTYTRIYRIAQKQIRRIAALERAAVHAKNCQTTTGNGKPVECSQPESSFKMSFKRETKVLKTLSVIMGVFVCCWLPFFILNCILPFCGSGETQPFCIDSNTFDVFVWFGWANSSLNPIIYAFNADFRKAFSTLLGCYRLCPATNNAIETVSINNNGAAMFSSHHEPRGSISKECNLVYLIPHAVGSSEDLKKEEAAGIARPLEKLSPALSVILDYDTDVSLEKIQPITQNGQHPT
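Antagonism measured as reduced calcium response to an EC80 dopamine addition following 180 s compound pre-read; cells were inducible HEK293 Trex D1 plated overnight at 30 C, read kinetically at 1 cycle/sec.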
DRD3 antagonist: blocks the human D3 dopamine receptor. P35462. max response, negative = inhibition, %. 2.5% of 360,000 active. AID 652054. D3R cells, DiscoveRx beta-arrestin luminescence, antagonist mode; active compounds read low; in the data active means max response below about -50%; inconclusive means no clear call, values can overlap the other calls; further: on the % scale 0 is the no-effect control and ±100 the full control effect
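Cells plated overnight at 1500 cells/well, then exposed to library compounds with dopamine controls for 90 minutes at 37 degrees C. DiscoveRx reagent added for 30–60 minutes at room temperature; luminescence read, quantitative HTS format.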
D1 ag: human D1 receptor agonism; P21728; HEK293 T-REx D1 cells, calcium flux, agonist mode; activation, % at 2 µM; 1% of 360,000 active; AID 504660; in the data active means activation above about 30%; further: 0% is about no effect
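Tetracycline-induced HEK293 TREx D1 cells, force-coupled to calcium signalling, were dye-loaded with a no-wash calcium kit. Compound was pin-added after a 10 s baseline. Fluorescence was read kinetically at 1 cycle/s for 180 s, with calcium rises flagged as agonism.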
D1 potentiator: enhances dopamine response at the human D1 receptor | HEK293 TREx D1 cells, calcium flux, dopamine EC20 potentiation | AID 504651 | P21728 | potentiation, % at 10 µM | 0.036% of 360,000 active; in the data active means potentiation above about 30%; further: 0% is about no effect
The depositor's hits bear a star; ! = a repeat was not active. The list is not random: actives were taken first. Their share in the collection is about 6%.

How did COc1cc(OC)c(NC(=O)CC(c2cccs2)N2Cc3ccccc3C2=O)cc1Cl (stereo not drawn) do in these assays?
DRD3 agonist: -11; D1 antag: 27; D1 ag: 5; D1 potentiator: -2

How did Cc1ccc(NC(=O)[C@H](C)NC(=O)C2CCN(C(=O)[C@@H](N)C(C)C)CC2)cc1 do in these assays?
DRD3 agonist: 0; D1 antag: 7; DRD3 antagonist: 10; D1 ag: 1; D1 potentiator: -4

Results for Cc1csc(=O)n1CC(=O)OCC(=O)NNC(=O)c1ccc(Cl)cc1 ?
DRD3 agonist: 6; D1 antag: -21; DRD3 antagonist: -3; D1 ag: 1; D1 potentiator: 2

How did COc1ccc(CCCc2nnc(SCC(=O)Nc3ccc(C)c(C)c3)o2)cc1 do in these assays?
DRD3 agonist: -6; D1 antag: -32*!; DRD3 antagonist: 16; D1 ag: 3; D1 potentiator: -3

How did COc1cc2c(cc1OC)-c1n[nH]c(=S)n1C(C)(C)C2 do in these assays?
DRD3 agonist: 0; D1 antag: -59*; DRD3 antagonist: 0; D1 ag: 0; D1 potentiator: -12

What do the screens show for `COc1ccc(-c2cc(C(F)(F)F)c(C#N)c(SCC(=O)Nc3ccccc3F)n2)cc1`?
DRD3 agonist: 0; D1 antag: -18; D1 ag: 21; D1 potentiator: -3

What do the screens show for `CC1=C([N+](=O)[O-])C(c2ccccc2)NC(=O)N1` (stereo not drawn)?
DRD3 agonist: 2; D1 antag: -33*; DRD3 antagonist: 25; D1 ag: 0; D1 potentiator: 1

How did O=S(=O)(c1ccccc1)c1nnn2c1nc(NC1CCCCC1)c1sccc12 do in these assays?
DRD3 agonist: 2; D1 antag: -20; D1 ag: 0; D1 potentiator: -5

What do the screens show for `CCOC(=O)C1(CCOc2ccccc2)CCN(Cc2ccc(C(=O)OC)cc2)CC1`?
DRD3 agonist: -27; D1 antag: -12; DRD3 antagonist: -60*; D1 ag: 7; D1 potentiator: -4

What do the screens show for `CC(C)NCC(O)c1ccc(O)c(O)c1` (stereo not drawn)?
DRD3 agonist: 39*!; D1 antag: 10; DRD3 antagonist: 20; D1 ag: 1; D1 potentiator: 1

What do the screens show for `O=C1C(=O)N(Cc2ccco2)C(c2cccc(Cl)c2)/C1=C(\O)c1ccc2c(c1)OCCO2` (stereo not drawn)?
DRD3 agonist: 4; D1 antag: -53*; DRD3 antagonist: 10; D1 ag: 2; D1 potentiator: 0

Results for CC(=O)c1ccc(N2CCN(S(=O)(=O)c3ccc(-c4cc(C(F)(F)F)on4)s3)CC2)cc1 ?
DRD3 agonist: 8; D1 antag: -31*; D1 ag: 1; D1 potentiator: -4

What do the screens show for `COc1ccc(/C=C(/NC(=O)c2ccco2)C(=O)N2CCCCCC2)cc1OC`?
DRD3 agonist: 2; D1 antag: 29; DRD3 antagonist: 18; D1 ag: 36*; D1 potentiator: -2

What do the screens show for `COc1ccc2nc3sc(C(=O)NCCCN4CCc5ccccc5C4)cc3cc2c1`?
DRD3 agonist: -24; D1 antag: -4; DRD3 antagonist: -88*; D1 ag: 1; D1 potentiator: 3

What do the screens show for `CC(C)OC(=O)CSc1nnc(-c2cnccn2)n1C`?
DRD3 agonist: 4; D1 antag: -35*; DRD3 antagonist: 12; D1 ag: 1; D1 potentiator: -2

What do the screens show for `N#C/C(=C(/O)CN1C(=O)c2ccccc2C1=O)c1nc2ccccc2[nH]1`?
DRD3 agonist: 9; D1 antag: -22; DRD3 antagonist: -10; D1 ag: 3; D1 potentiator: -1

Results for COCCCNC(=O)CCc1c(C)nc2c(-c3ccc(F)cc3)c(C)nn2c1C ?
DRD3 agonist: 7; D1 antag: -34*; DRD3 antagonist: inconclusive; D1 ag: 2; D1 potentiator: -13

What do the screens show for `CCOc1nc(Nc2ccc([N+](=O)[O-])cc2)nc(NC(C)(C)C)n1`?
DRD3 agonist: 9; D1 antag: -4; DRD3 antagonist: -17; D1 ag: 1; D1 potentiator: -9

Results for O=S(=O)(CCNCCc1ccccc1)NCc1ccccc1 ?
DRD3 agonist: -26; DRD3 antagonist: inconclusive

Results for N#Cc1c(NC(=O)/C=C/c2ccco2)sc2c1CCCC2 ?
DRD3 agonist: -7; D1 antag: 12; DRD3 antagonist: -60*; D1 ag: 1; D1 potentiator: -3

How did CNS(=O)(=O)c1cn(CC(=O)Nc2ccc(F)cc2F)cc1S(=O)(=O)NC do in these assays?
DRD3 agonist: -3; D1 antag: -3; D1 ag: 0; D1 potentiator: -1

Results for Cc1ccc(S(=O)(=O)Cn2nnnc2C(C(C)C)N2CCC(C(N)=O)CC2)cc1 (stereo not drawn) ?
DRD3 agonist: -25; D1 antag: -3; DRD3 antagonist: -12; D1 ag: 1; D1 potentiator: -2

How did O=C(COc1ccc(Cl)cc1)NCc1ccccc1 do in these assays?
DRD3 agonist: 4; D1 antag: -12; DRD3 antagonist: 9; D1 ag: 1; D1 potentiator: -3

How did CCN1CCN(C(=S)Nc2cccc(Cl)c2)CC1 do in these assays?
DRD3 agonist: -2; DRD3 antagonist: -6; D1 ag: 0; D1 potentiator: -6

What do the screens show for `Cc1nc(C(=O)Nc2ccccc2)sc1C1(C)CC(c2cccc([N+](=O)[O-])c2)=NO1` (stereo not drawn)?
DRD3 agonist: 4; D1 antag: -33*; DRD3 antagonist: -3; D1 ag: 4; D1 potentiator: -6

Results for COc1ccc(Nc2nc(Nc3ccc(OC)cc3OC)nc(N3CCOCC3)n2)c(OC)c1 ?
DRD3 agonist: 40*; D1 antag: -2; D1 ag: 1; D1 potentiator: -4

What do the screens show for `COc1ccc(CN(C)C(=O)c2ccc(Cl)c(S(=O)(=O)NCc3cccnc3)c2)cc1F`?
DRD3 agonist: 0; D1 antag: -47*; DRD3 antagonist: 2; D1 ag: 1; D1 potentiator: -4

How did CCn1c(-c2cc(-c3ccc(C)c(C)c3)nc3ccccc23)n[nH]c1=S do in these assays?
D1 antag: -2; D1 ag: 2; D1 potentiator: 0

How did Cc1cc(C)cc(NC(=O)C2CCN(S(=O)(=O)c3ccc4c(c3)oc(=O)n4C)CC2)c1 do in these assays?
DRD3 agonist: -9; D1 antag: -34*; D1 ag: -1; D1 potentiator: -1

How did O=C1c2ccccc2NC(c2ccccc2)N1c1ccc(O)cc1 (stereo not drawn) do in these assays?
DRD3 agonist: 1; D1 antag: -10; DRD3 antagonist: -17; D1 ag: 1; D1 potentiator: -1

Screening results from PubChem.
